From PubChem BioAssay (Tox21)
Records with an inconclusive call do not appear. The source holds several records for some structures; these can differ, active in one and inactive in another. Activity calls are given as the source filed them. Calls follow the shape of the full dose curve.

Tests used:
[1] = target: Acetylcholinesterase (Homo sapiens) (UniProt P22303); assay: Acetylcholinesterase (AChE) small molecule antagonists: colormetric cell-based qHTS assay (AID 1347395); details: SH-SY5Y cells AChE activity, colorimetric (Ellman); series mostly up to 115 µM; also: nearly all actives have a fitted effect of over 30% in size; also: potency is read from the fitted curve at half-maximal effect
Acetylcholinesterase (Homo sapiens), sequence (P22303 whole entry, looked up): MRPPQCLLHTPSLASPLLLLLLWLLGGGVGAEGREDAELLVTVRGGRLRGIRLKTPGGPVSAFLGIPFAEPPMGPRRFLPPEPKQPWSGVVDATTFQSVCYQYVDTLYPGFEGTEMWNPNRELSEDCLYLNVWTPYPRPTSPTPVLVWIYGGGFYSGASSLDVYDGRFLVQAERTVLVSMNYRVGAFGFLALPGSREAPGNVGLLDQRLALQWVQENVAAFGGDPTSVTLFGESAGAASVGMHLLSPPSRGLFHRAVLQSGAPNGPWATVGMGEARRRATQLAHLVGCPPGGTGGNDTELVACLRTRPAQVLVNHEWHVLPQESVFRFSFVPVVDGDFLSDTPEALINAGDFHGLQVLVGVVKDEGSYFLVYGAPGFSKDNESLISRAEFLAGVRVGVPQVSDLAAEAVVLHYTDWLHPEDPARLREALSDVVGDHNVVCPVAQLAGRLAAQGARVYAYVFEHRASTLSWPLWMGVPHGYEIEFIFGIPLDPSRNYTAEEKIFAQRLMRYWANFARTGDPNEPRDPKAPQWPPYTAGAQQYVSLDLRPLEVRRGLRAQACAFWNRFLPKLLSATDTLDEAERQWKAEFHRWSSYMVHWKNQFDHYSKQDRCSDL
Procedure, shortened: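 Colorimetric read-out: DTNB detects thiocholine released when cellular AChE in SH-SY5Y cells hydrolyses acetylthiocholine. Cells attached overnight, received compound for 30 min at 37 C, then substrate mix for 90 min at 37 C.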

[2] = target: Acetylcholinesterase (Homo sapiens) (UniProt P22303); assay: Acetylcholinesterase (AChE) small molecule antagonists: enzyme-based qHTS assay (AID 1347397); details: Potency: AChE enzyme activity inhibition; outcome: AChE enzyme activity inhibition; series mostly up to 115 µM; also: nearly all actives have a fitted effect of over 55% in size; also: potency is read from the fitted curve at half-maximal effect
Procedure, shortened: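 Human recombinant acetylcholinesterase; substrate acetylthiocholine; thiocholine quantified with DTNB (colorimetric). Compound preincubation 30 min RT; reaction 10 min RT.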

[3] = target: Acetylcholinesterase (Homo sapiens) (UniProt P22303); assay: Acetylcholinesterase (AChE) small molecule antagonists: fluorescence cell-based qHTS assay (AID 1347398); details: SH-SY5Y cells; Potency: AChE activity; outcome: AChE activity; series mostly up to 115 µM; also: nearly all actives have a fitted effect of over 50% in size; also: potency is read from the fitted curve at half-maximal effect
Procedure, shortened: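 Thiocholine generated from acetylthiocholine by SH-SY5Y cell AChE is detected with Thiolite Green (Ex/Em 490/520 nm) after 40 min at room temperature, following 30 min compound pretreatment at 37 C.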

[4] = target: Acetylcholinesterase (Homo sapiens) (UniProt P22303); assay: Acetylcholinesterase (AChE) small molecule antagonists: enzyme-based qHTS assay with human liver microsomes (AID 1347399); details: Potency: qHTS inhibition; outcome: qHTS inhibition; series mostly up to 115 µM; also: nearly all actives have a fitted effect of over 60% in size
Procedure, shortened: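 Recombinant human AChE (50 mU/mL in the enzyme mix) and human liver microsomes (0.25 mg/mL final) were preincubated with compound and NADPH (0.25 mg/mL final) for 30 min at 37 C. Acetylthiocholine/DTNB was then added; thiocholine was read colorimetrically after 10 min at room temperature.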

Measured: Potency

CCCCOCC(C)OCC(C)O (centres undefined)
inactive: [1] | [4]
active: [2] 57.8 µM | [3] 29 µM

CCCCC(CC)C(=O)O (centres undefined)
inactive: all assays above

CSc1ccc(C=O)cc1
inactive: all assays above

COc1c(Cl)ccc(Cl)c1C(=O)O
inactive: all assays above

O=C(Oc1ccccc1)c1ccc2ccccc2c1O
inactive: all assays above

COC(CC(C)CCCC(C)(C)O)OC (centres undefined)
inactive: all assays above

CC1=C(C(=O)O)N2C(=O)[C@@H](NC(=O)[C@H](N)C3=CCC=CC3)[C@H]2SC1
inactive: all assays above

OCCc1ccccc1
inactive: all assays above

CC(=O)c1ccc2ccc3ccccc3c2c1
inactive: all assays above

C=CCOC(=O)CCC1CCCCC1
inactive: all assays above

CCC(C)(C)CC
inactive: all assays above

Cc1cc(CCCOc2c(C)cc(-c3noc(C(F)(F)F)n3)cc2C)on1
inactive: all assays above

CCOC(=O)[C@H](CCc1ccccc1)N[C@@H](C)C(=O)N1Cc2ccccc2C[C@H]1C(=O)O
inactive: all assays above

O=C(O)CCC(=O)c1ccc(-c2ccccc2)cc1
inactive: all assays above

CCCCCC(=O)OCC
inactive: all assays above

C[Si](C)(C)Cl
inactive: all assays above

C/C=C/C(=O)N(CC)c1ccccc1C
inactive: all assays above

CCCCC1CCC(=O)O1 (centres undefined)
inactive: all assays above

CC(C)(C)Cl
inactive: all assays above

C/C=C/C(=O)O
inactive: all assays above

CCCCCCCCCCCCOCCO
inactive: all assays above

C=C(C)C(=O)OCc1ccccc1
inactive: all assays above

C=CC(=O)OCCCCCCOC(=O)C=C
inactive: all assays above

CCCCCCCCCCCCCCCCN
inactive: all assays above

CC/C=C\CC/C=C/C(OCC)OCC
inactive: all assays above

ClCCOCCOCCCl
inactive: all assays above

CCCCCCCCC=O
inactive: all assays above

CC1CCCNC1 (centres undefined)
inactive: all assays above

CO[C@@H]1[C@H](OC(=O)/C=C/C=C/C=C/C=C/C(=O)O)CC[C@]2(CO2)[C@H]1[C@@]1(C)O[C@@H]1CC=C(C)C
inactive: all assays above

NS(=O)(=O)c1ccccc1OC(F)(F)F
inactive: all assays above

CCOC(C)=O
inactive: all assays above

CC1=C(C(=O)OC(C)C)C(c2cccc([N+](=O)[O-])c2)C(C(=O)OC2CN(C(c3ccccc3)c3ccccc3)C2)=C(N)N1 (centres undefined)
inactive: all assays above

CCCCc1nc2cccnc2n1Cc1ccc(-c2ccccc2-c2nnn[nH]2)cc1
inactive: all assays above

CC(C)CCCCCCOC(=O)C1CCCCC1C(=O)OCCCCCCC(C)C (centres undefined)
inactive: all assays above

N#Cc1ccc(CC(=O)c2cccc(C(F)(F)F)c2)cc1
inactive: all assays above

Nc1nc2ncc(CNc3ccc(C(=O)N[C@@H](CCC(=O)O)C(=O)O)cc3)nc2c(=O)[nH]1
inactive: all assays above

OCCc1ccccn1
inactive: all assays above

Nc1ccc(S(=O)(=O)Nc2ccccn2)cc1
inactive: all assays above

CC(C(=O)O)c1ccc(-c2ccccc2)c(F)c1 (centres undefined)
inactive: all assays above

CC1CCC(CO)CC1 (centres undefined)
inactive: all assays above

OCc1cccc(Oc2ccccc2)c1
inactive: all assays above

O=C1CCC(C2CCCCC2)CC1
inactive: all assays above

CCN1CCN(C(=O)N[C@@H](C(=O)N[C@@H]2C(=O)N3[C@@H]2SC(C)(C)[C@H]3C(=O)O)c2ccccc2)C(=O)C1=O
inactive: all assays above

C=C(C)C(=O)O[C@H]1C[C@@H]2CC[C@@]1(C)C2(C)C
inactive: all assays above

N#C[C@@H]1CC(F)(F)CN1C(=O)CNC1CC2CCC(C1)N2c1ncccn1 (some centres undefined)
inactive: all assays above

Cc1c(C)c2c(c(C)c1O)CC[C@@](C)(CCC[C@H](C)CCC[C@H](C)CCCC(C)C)O2
inactive: all assays above

CN1CC(=O)NC1=N
inactive: all assays above

CCCCCOC(=O)CCC
inactive: all assays above

Cc1c[nH]c(=O)[nH]c1=O
inactive: all assays above

CC(C=O)c1ccccc1 (centres undefined)
inactive: all assays above

CC1=CCC(C(C)C)=CC1
inactive: all assays above

CCCCCOc1ccc(C2SC(=O)NC2=O)cc1OCC (centres undefined)
inactive: all assays above

Cc1ccc2n[nH]nc2c1
inactive: all assays above

NCCCOCCOCCOCCCN
inactive: all assays above

O=S(=O)(Oc1ccc(Cl)cc1)c1ccccc1
inactive: all assays above

Cc1ccc2oc(CN(Cc3ccccc3)C(=O)Nc3c(F)cc(F)cc3F)c(-c3ccc(Cl)cc3)c2c1
inactive: all assays above

CC1(C)[C@@H]2CC[C@]3(C2)[C@@H]1C(=O)CCC3(C)C
inactive: all assays above

CCCCCc1cccc(=O)o1
inactive: all assays above

C[C@@H](C1=C(CCN(C)C)Cc2ccccc21)c1ccccn1
inactive: all assays above

O=C(O)CCc1ccccc1
inactive: all assays above

O=C(O)c1ccccc1
3.74 µM (active) and inactive: [1]
inactive: all other assays above

CC(=O)CC(=O)Nc1ccccc1
inactive: all assays above

CCc1cccc(CC)c1N(COC)C(=O)CS(=O)(=O)O
inactive: all assays above

Cc1cccc(C)c1NC(=O)CN1CCCCCC1
inactive: all assays above

CCOC(=O)CC1(C)OCC(C)O1 (centres undefined)
inactive: all assays above

O=C(O)c1cc2ccccc2nc1C(=O)O
inactive: all assays above

CC1(C)CC(N=C=O)CC(C)(CN=C=O)C1 (centres undefined)
inactive: all assays above

O=C(O[C@@H]1Cc2c(O)cc(O)cc2O[C@@H]1c1cc(O)c(O)c(O)c1)c1cc(O)c(O)c(O)c1
inactive: all assays above

CCCCCCCO
inactive: all assays above

CCCC(CC)c1ccccc1 (centres undefined)
inactive: all assays above

COc1cc(S(N)(=O)=O)cc(C(=O)O)c1OC
inactive: all assays above

OC[C@H]1O[C@@](CO)(O[C@H]2O[C@H](CO)[C@@H](O)[C@H](O)[C@H]2O)[C@@H](O)[C@@H]1O
inactive: all assays above

NCc1ccccc1Sc1ccccc1CO
inactive: all assays above

CC(C)[C@@H]1CC[C@@H](C)C[C@H]1O
inactive: all assays above

CCCCCCCCCCCCCCCCO
inactive: all assays above

NCCN1CCNC1=O
inactive: all assays above

CCCCCCOCCO
inactive: all assays above

O=C(O)CCCCCCCCCCC(=O)O
inactive: all assays above

CC(=O)Nc1ccc(OC(=O)c2ccccc2OC(C)=O)cc1
inactive: all assays above

CC[C@H](c1ccc(O)cc1)[C@@H](CC)c1ccc(O)cc1
inactive: all assays above

CCOC(=O)c1ccc(OCCN2C[C@H](O)[C@@H](O)[C@H](O)[C@H]2CO)cc1
inactive: all assays above
